# Reference: PMC7862700, “An all-to-all approach to the identification of sequence-specific readers for epigenetic DNA modifications on cytosine”
# Columns and labels:
# Experiment in all cases: DAPPL (digital affinity profiling via proximity ligation, sequencing); 10 mM Tris-HCl pH 7.5, 50 mM NaCl, 1 mM DTT, 4% glycerol, room temperature, 30 min; GST-TFs on glutathione beads, 16-mer random dsDNA library, 0.1% formaldehyde crosslink after washing; high values mean tight binding
# FEV = target: T1, FEV (Homo sapiens, UniProt Q99581 1-238); conditions: protein: recombinant; tags: N-terminal GST; dsDNA, one strand shown
# T1 sequence: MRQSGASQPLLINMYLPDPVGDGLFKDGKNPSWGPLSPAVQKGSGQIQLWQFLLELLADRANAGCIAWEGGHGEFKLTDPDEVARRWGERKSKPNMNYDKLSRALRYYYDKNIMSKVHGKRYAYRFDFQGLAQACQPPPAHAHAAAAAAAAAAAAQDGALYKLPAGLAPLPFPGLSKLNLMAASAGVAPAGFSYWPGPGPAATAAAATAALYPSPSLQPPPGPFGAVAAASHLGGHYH
# Summary of the method: (§1)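 After expression in yeast as GST fusions, human transcription factors were bound to glutathione beads, DNA-barcoded and mixed with a tag-only sample. The pools were incubated with 200 nmole of a 16-mer random double-stranded DNA library in Tris/NaCl/DTT/glycerol buffer (30 min, room temperature), washed and crosslinked with 0.1% formaldehyde. Proximity ligation with BsaI/T4 ligase ran for 1 h at 37 °C, before PCR amplification and sequencing on an Illumina NextSeq500. Binding signal is a hexamer's read frequency for a factor divided by its frequency for the tag-only sample.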
# ETV5 = ETV5 (Homo sapiens, UniProt P41161 1-510); conditions: protein: recombinant; tags: N-terminal GST; dsDNA, one strand shown
# Chain of ETV5 (P41161 whole entry): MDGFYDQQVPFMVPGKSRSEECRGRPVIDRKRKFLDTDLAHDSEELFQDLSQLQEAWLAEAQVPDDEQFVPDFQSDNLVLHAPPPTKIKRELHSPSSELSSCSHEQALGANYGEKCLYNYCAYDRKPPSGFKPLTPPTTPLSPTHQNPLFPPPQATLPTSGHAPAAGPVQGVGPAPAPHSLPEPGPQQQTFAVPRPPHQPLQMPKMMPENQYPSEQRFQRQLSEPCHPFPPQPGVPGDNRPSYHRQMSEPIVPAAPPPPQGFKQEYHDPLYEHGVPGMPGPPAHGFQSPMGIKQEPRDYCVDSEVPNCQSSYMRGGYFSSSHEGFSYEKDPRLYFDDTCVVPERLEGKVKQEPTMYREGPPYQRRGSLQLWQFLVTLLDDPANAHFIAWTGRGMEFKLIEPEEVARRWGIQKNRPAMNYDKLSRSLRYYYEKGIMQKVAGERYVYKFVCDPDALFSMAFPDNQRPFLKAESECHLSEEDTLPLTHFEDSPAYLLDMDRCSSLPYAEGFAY
# Summary of the method: as §1
# HSF1 = HSF1 (Homo sapiens, UniProt Q00613 1-529); conditions: protein: recombinant; tags: N-terminal GST; chain copies: 3; dsDNA, one strand shown
# Chain of HSF1 (Q00613 whole entry): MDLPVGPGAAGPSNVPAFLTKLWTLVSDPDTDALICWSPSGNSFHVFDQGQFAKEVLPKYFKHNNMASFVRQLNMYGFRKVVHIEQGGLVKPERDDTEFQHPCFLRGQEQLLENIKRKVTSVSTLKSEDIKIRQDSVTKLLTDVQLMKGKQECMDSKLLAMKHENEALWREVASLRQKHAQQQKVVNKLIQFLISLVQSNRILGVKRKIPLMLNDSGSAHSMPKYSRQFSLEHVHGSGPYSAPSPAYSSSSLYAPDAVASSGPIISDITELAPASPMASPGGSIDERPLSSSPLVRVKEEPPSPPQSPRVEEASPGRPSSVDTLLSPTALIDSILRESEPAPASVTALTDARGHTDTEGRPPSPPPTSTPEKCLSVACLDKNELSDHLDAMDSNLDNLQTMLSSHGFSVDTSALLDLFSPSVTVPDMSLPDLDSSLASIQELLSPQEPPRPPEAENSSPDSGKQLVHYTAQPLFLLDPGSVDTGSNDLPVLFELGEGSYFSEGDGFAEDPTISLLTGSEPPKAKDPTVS
# Summary of the method: as §1
# SPIC = target: T2, SPIC (Homo sapiens, UniProt Q8N5J4 1-248); conditions: protein: recombinant; tags: N-terminal GST; dsDNA, one strand shown
# T2 sequence: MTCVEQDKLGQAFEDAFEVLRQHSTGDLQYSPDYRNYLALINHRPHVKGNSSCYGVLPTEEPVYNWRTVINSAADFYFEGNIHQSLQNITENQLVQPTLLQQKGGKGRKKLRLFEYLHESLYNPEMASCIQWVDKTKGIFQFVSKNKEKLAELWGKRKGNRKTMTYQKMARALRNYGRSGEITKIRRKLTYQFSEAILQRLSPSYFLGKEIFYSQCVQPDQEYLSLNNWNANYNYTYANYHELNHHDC
# Summary of the method: as §1
# ELF4 = ELF4 (Homo sapiens, UniProt Q99607 1-663); conditions: protein: recombinant; tags: N-terminal GST; dsDNA, one strand shown
# Chain of ELF4 (Q99607 whole entry): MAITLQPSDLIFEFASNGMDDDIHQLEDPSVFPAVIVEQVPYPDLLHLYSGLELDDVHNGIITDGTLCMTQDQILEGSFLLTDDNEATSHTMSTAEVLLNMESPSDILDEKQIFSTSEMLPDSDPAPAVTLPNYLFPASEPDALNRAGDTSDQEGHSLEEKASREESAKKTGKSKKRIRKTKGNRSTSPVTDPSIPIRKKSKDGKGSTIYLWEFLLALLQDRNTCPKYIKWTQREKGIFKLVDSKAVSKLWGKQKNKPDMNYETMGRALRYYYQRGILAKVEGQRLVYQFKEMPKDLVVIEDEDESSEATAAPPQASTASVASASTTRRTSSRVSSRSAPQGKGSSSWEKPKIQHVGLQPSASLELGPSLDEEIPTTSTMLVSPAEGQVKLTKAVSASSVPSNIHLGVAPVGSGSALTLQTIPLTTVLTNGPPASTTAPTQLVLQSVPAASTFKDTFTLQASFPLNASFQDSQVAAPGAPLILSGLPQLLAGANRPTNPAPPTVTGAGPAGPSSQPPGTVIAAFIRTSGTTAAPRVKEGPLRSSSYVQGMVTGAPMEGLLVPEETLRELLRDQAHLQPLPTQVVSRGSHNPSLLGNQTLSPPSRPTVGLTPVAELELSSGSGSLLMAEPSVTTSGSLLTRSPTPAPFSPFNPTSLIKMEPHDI
# Summary of the method: as §1
# ELK4 = target: T3, ELK4 (Homo sapiens, UniProt P28324-2 1-405); conditions: protein: recombinant; tags: N-terminal GST; dsDNA, one strand shown
# T3 sequence: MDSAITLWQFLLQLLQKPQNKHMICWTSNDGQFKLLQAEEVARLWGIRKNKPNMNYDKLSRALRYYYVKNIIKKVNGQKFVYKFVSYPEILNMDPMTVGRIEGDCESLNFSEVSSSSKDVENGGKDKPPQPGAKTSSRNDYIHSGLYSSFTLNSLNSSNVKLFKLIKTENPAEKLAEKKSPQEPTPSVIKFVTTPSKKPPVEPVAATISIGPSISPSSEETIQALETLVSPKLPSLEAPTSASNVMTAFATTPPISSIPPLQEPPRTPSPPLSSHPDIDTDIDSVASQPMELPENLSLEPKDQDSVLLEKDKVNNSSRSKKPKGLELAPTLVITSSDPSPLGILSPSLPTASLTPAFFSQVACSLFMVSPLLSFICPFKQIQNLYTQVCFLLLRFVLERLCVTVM
# Summary of the method: as §1
# ETV2 = target: T4, ETV2 (Homo sapiens, UniProt O00321 1-342); conditions: protein: recombinant; tags: N-terminal GST; dsDNA, one strand shown
# T4 sequence: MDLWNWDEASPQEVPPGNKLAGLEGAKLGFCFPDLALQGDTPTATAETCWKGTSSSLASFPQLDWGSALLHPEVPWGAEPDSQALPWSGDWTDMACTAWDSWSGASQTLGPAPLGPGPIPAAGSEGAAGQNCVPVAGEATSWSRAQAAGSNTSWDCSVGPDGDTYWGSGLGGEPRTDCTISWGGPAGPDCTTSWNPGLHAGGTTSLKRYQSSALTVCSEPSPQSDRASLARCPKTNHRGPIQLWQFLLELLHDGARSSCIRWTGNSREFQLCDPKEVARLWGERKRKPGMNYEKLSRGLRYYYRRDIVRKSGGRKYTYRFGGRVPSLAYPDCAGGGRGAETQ
# Summary of the method: as §1
# ELF3 = target: T5, ELF3 (Homo sapiens, UniProt P78545 1-371); conditions: protein: recombinant; tags: N-terminal GST; dsDNA, one strand shown
# T5 sequence: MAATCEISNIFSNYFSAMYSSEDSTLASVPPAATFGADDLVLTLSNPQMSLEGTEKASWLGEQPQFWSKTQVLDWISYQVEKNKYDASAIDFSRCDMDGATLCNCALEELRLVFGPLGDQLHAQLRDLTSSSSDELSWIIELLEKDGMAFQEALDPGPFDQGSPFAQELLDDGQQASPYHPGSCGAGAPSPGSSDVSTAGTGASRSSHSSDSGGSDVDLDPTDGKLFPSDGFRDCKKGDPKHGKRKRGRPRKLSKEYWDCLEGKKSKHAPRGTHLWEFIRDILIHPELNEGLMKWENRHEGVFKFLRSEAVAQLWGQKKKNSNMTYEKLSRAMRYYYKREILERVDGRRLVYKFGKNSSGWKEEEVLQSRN
# Summary of the method: as §1
# CRX = CRX (Homo sapiens, UniProt O43186 1-299); conditions: protein: recombinant; tags: N-terminal GST; dsDNA, one strand shown
# Chain of CRX (O43186 whole entry): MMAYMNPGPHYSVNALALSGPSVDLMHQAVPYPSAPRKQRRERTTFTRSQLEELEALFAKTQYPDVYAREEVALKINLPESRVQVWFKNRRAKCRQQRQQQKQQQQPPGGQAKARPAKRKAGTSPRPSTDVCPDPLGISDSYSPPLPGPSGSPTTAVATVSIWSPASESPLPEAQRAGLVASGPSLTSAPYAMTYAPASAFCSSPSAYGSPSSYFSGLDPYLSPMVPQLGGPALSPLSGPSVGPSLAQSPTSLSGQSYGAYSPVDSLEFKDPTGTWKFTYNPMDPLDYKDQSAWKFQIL
# Summary of the method: as §1
# ETV1 = ETV1 (Homo sapiens, UniProt P50549 1-477); conditions: protein: recombinant; tags: N-terminal GST; dsDNA, one strand shown
# Chain of ETV1 (P50549 whole entry): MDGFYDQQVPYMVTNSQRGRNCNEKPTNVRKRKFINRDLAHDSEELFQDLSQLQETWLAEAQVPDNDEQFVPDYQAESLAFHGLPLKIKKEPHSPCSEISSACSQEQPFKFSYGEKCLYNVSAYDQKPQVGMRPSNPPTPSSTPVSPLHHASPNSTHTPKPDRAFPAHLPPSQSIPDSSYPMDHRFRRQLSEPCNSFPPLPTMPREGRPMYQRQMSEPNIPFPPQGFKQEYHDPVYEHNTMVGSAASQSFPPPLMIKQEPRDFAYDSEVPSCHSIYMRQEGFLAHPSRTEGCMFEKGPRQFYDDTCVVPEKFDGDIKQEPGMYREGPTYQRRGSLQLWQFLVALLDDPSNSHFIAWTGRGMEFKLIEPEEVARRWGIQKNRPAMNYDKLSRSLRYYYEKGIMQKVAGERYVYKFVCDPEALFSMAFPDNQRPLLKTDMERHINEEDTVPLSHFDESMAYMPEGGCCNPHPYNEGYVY
# Summary of the method: as §1
sequence,measurement,setting,value
ATATTG,binding signal,FEV,"1.33 fold enrichment (6-mer frequency, TF over GST control)"
same,binding signal,ETV5,"1.37 fold enrichment (6-mer frequency, TF over GST control)"
same,binding signal,HSF1,"1.19 fold enrichment (6-mer frequency, TF over GST control)"
same,binding signal,SPIC,"1.41 fold enrichment (6-mer frequency, TF over GST control)"
same,binding signal,ELF4,"1.37 fold enrichment (6-mer frequency, TF over GST control)"
same,binding signal,ELK4,"1.24 fold enrichment (6-mer frequency, TF over GST control)"
same,binding signal,ETV2,"1.48 fold enrichment (6-mer frequency, TF over GST control)"
same,binding signal,ELF3,"1.25 fold enrichment (6-mer frequency, TF over GST control)"
same,binding signal,CRX,"1.28 fold enrichment (6-mer frequency, TF over GST control)"
same,binding signal,ETV1,"1.32 fold enrichment (6-mer frequency, TF over GST control)"
